In all, about 340,000 compounds went through this assay and about 8,500 (2.5%) were called active.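 How the source made its calls: active means melting temperature shift of at least 10% of the positive control shift, at one fixed dose; inactive means the rest.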 Only a selection was taken, and actives are over-represented in it overall.
What follows are compounds tested on Glutamate receptor ionotropic, NMDA 3A (GRIN3A) ligand-binding domain (assay: binders of NR3A ligand-binding domain, primary screen, biophysical, differential scanning fluorimetry, uHTS (AID 1259313)). Details: NR3A LBD differential scanning fluorimetry, at 25 µM, stronger effect = higher value, 0% = protein alone, 100% = glycine-bound protein.

SMILES	Tm shift relative to glycine control
O=C(N/N=C/c1ccccc1O)C1CCCC1	-0.52% (inactive)
COc1cccc(CNC(=O)c2nnn(CC(=O)Nc3cc(Cl)ccc3C)c2N)c1	2.58% (inactive)
CC(C)N(C(=O)CSc1nnc(NC2CC2)s1)c1ccccc1	-1.56% (inactive)
Cn1ccc(=NC=C(C#N)C#N)c2ccccc21	-0.6% (inactive)
CC(Sc1nc(-c2ccccc2)cc(C(F)(F)F)n1)C(=O)Nc1ccc2c(c1)OCO2 (stereo not drawn)	-3.7% (inactive)
O=C(CSc1nc(O)c(Cc2ccccc2)c(=O)[nH]1)Nc1nc2c(s1)CCCC2	0.31% (inactive)
CCCCCN(C(=O)NC(=O)Nc1ccccc1C)S(C)(=O)=O	-1.26% (inactive)
O=C(NNc1ccccc1Cl)C(O)(c1cccc(C(F)(F)F)c1)c1cccc(C(F)(F)F)c1	27.5% (active)
O=C1C(=O)N(CCCN2CCOCC2)C(c2ccc([N+](=O)[O-])cc2)/C1=C(\O)c1ccc2c(c1)OCCO2 (stereo not drawn)	0% (inactive)
CCN1C(=O)C(CC(=O)Nc2cc(C)ccc2C)SC1=Nc1ccc(S(N)(=O)=O)cc1 (stereo not drawn)	14.2% (active)
CCC(C)(C)NC(=O)CN(C(=O)CCC(=O)Nc1nccs1)c1ccc2c(c1)OCO2	-1.69% (inactive)
CC1(C)CC(CNCCC(c2ccc(F)cc2)c2ccco2)CCO1 (stereo not drawn)	0.16% (inactive)
NC(=O)c1oc2ccccc2c1NC(=O)CS(=O)(=O)c1ccccc1	-2.6% (inactive)
Cc1ccc(NC(=O)COc2ccc(-n3ccnc3)cc2)cc1Cl	-10.8% (inactive)
OCCNc1nc(Nc2ccc(Cl)c(Cl)c2)nc2ccccc12	15.3% (active)
CC(=O)c1ccc(N2CCN(C(=O)C3CCN(S(=O)(=O)c4ccc5c(c4)CC(C)N5C(=O)C4CC4)CC3)CC2)cc1 (stereo not drawn)	1.27% (inactive)
CC(C)(C)c1ccc(/C=C/C(=O)NCCCn2ccnc2)cc1	-0.74% (inactive)
O=C1OCCN1C(=O)[C@H]1[C@H](c2ccc(Cl)cc2)C(c2cccc(Cl)c2)=NN1c1ccc(Br)cc1	18.1% (active)
Cn1nnnc1SCC(=O)N1CCN(Cc2ccccc2)CC1	0.27% (inactive)
O=C(Nc1ccc(Cl)cc1)c1cccc(OC(=S)N2CCOCC2)c1	-0.47% (inactive)

SMILES	Tm shift relative to glycine control
CC(=O)N(Cc1cccs1)C1CCOC(C)(C)C1 (stereo not drawn)	-1.65% (inactive)
CCOn1c(=O)c(=O)n(O)c2ccccc21	6.16% (inactive)
COc1cccc(/C=N/Nc2ncc(C(F)(F)F)cc2Cl)c1O	24.2% (active)
O=C(Nc1ccc(Cl)cc1)/C(=C1\CCCN1)[N+](=O)[O-]	-1.33% (inactive)
O=C(CSCc1ccc([N+](=O)[O-])cc1)Nc1cccc(C(=O)Nc2ccccc2C(=O)O)c1	11.3% (active)
O=C(NCCCN1CCOCC1)C1CCCN(S(=O)(=O)N2CCCCC2)C1 (stereo not drawn)	-1.39% (inactive)
O=C(/C=C/c1ccc(F)cc1)Nc1cccc(S(=O)(=O)Nc2cccc(C(F)(F)F)c2)c1	1.46% (inactive)
COc1ccc(NC(=S)Nc2ccc(S(N)(=O)=O)cc2)c(C)c1	-1.86% (inactive)
COc1cc(C(C)=O)ccc1OC(=O)CN1C(=O)c2ccccc2C1=O	-1.44% (inactive)
O=C(Nc1c(Br)cc2c(c1Br)Cc1cc([N+](=O)[O-])ccc1-2)C(Cl)Cl	-1.4% (inactive)
Fc1c(F)c(C(F)(F)F)c(F)c(F)c1N1CCN(c2ccc3nnc(C(F)(F)F)n3n2)CC1	33.4% (active)
COc1cccc(/C=C2\Sc3ccc(C(=O)NCC4CCCO4)cc3N(C)C2=O)c1 (stereo not drawn)	-11.6% (inactive)
COC(=O)c1ccccc1NC(=O)Cc1ccccc1OC	-0.63% (inactive)
COc1ccc(/C=C(/CC(=O)Nc2ccc(C)cc2)c2nc3ccccc3s2)cc1	-2.24% (inactive)
CCOC(=O)c1cc2cc(-c3c(C(=O)OCC)oc4cc(O)cc(O)c4c3=O)ccc2o1	22.4% (active)
C=CCOc1c(CNn2cn[nH]c2=S)cccc1OC	1.48% (inactive)
COc1cc(OC)cc(-c2cc3ccc(F)cc3cn2)c1	1.79% (inactive)
C/C(=N/NC(=O)CCc1ccccc1)c1ccco1	13.4% (active)
COc1ccc([N+](=O)[O-])cc1N(CC(O)CN(CC(C)C)CC(C)C)S(=O)(=O)c1ccc(C)cc1 (stereo not drawn)	-2.17% (inactive)
COc1ccc(-c2cc(C(=O)Nc3ccccc3O)c3ccccc3n2)cc1	21% (active)

SMILES	Tm shift relative to glycine control
O=C(CN1CCOc2ccccc21)N1CCC(Cc2ccccc2)CC1	-1.44% (inactive)
Cc1ccc(CNC(=O)c2cccc3c2C(=O)c2ccc(N4CCC(C)CC4)cc2S3(=O)=O)cc1	0.32% (inactive)
CCC(=O)c1ccc(OCC(=O)Nc2ccc3nc(C)sc3c2)cc1	0.32% (inactive)
O=C(COC(=O)c1c2c(nc3ccccc13)/C(=C\c1cccs1)CCC2)Nc1ccccc1Cl	14.6% (active)
O=C(O)C1CCN1C1CCCCC1 (stereo not drawn)	-1.21% (inactive)
O=C(Nc1ccnn1C1CCN(C/C=C/c2ccc(F)cc2)CC1)C1CCCC1	-2.33% (inactive)
CCOc1ccc(CCNC(=O)COC(=O)C2CCN(c3ccc(C(F)(F)F)cn3)CC2)cc1OCC	-4.5% (inactive)
CCOC(=O)CN(C)S(=O)(=O)c1ccc(-c2cc(C(=O)OC)sc2C(F)(F)F)cc1	-0.21% (inactive)
COC(=O)c1cc(NS(=O)(=O)c2ccc3c(c2)c(=O)n(C)c(=O)n3C)cc(C(=O)OC)c1	-17.2% (inactive)
O=c1c2ccccc2nc2n1C(CSCc1ccccc1)CS2 (stereo not drawn)	-1.4% (inactive)
O=C(N/N=C/c1ccccn1)c1ccc(S(=O)(=O)N2CCCCCC2)cc1	-1.75% (inactive)
O=C(O)/C=C\C(=O)Nc1ccc(OCc2ccccc2)cc1	-0.88% (inactive)
O=C(NC(=S)Nc1ccc(NC(=O)c2cccs2)cc1)c1ccc([N+](=O)[O-])cc1	24.7% (active)
COc1ccc(-n2cnnc2SCC(=O)Nc2cccc([N+](=O)[O-])c2)cc1	-0.86% (inactive)
COc1ccc(NC(=O)NC2CC3CCCC(C2)N3Cc2ccccc2)cc1 (stereo not drawn)	0% (inactive)
CC1=C(C)C(=O)OC(C(C)C2CCC3C4CC=C5CC(OC6OC(COC7OC(CO)C(O)C(O)C7O)C(O)C(O)C6O)CC(O)C5(C)C4CCC23C)C1 (stereo not drawn)	-4.54% (inactive)
Cc1cc(Cl)nc(NC(=O)Nc2cccc(Cl)c2)n1	-1.44% (inactive)
O=C(NCc1ccccc1Cl)C1CCCN1S(=O)(=O)c1ccc(F)cc1 (stereo not drawn)	2.13% (inactive)
